Reference: PubChem BioAssay
Calls of active or inactive are those of the source.

Tests used:
[1] = tested on: Human papillomavirus type 1a protein E7 (residues 44-93); experiment: HPV1a E7 fragment binders on microarrays, primary screen, biochemical, small-molecule microarray, residues 44-93, 635 nm fluorescence (AID 1108); conditions: small-molecule microarray binding, fluorescence 635 nm; higher = more signal;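 also: E7 fragment applied at 1 µg/mL in TBST for 1 h at 4 C; score combines spot fluorescence with its signal to noise ratio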
[2] = modulators of HCV replicon luciferase signal, primary screen, HCV replication inhibitor project, Huh7 cells, luciferase reporter (AID 1109); conditions: 48 h, higher = more signal;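 also: huh7 hepatoma cells harbouring a luciferase neomycin HCV replicon reporter; luciferase luminescence as measure of HCV replicon replication; test concentration not given here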
[3] = target: Left-right determination factor 2 (Homo sapiens) (UniProt O00292); experiment: LEFTY2 binders on small-molecule microarrays, primary screen, biochemical, small-molecule microarray, 635 nm fluorescence scan (AID 1110); conditions: LEFTY2 binding, higher = more signal
Left-right determination factor 2 (Homo sapiens), sequence (O00292 whole entry, looked up): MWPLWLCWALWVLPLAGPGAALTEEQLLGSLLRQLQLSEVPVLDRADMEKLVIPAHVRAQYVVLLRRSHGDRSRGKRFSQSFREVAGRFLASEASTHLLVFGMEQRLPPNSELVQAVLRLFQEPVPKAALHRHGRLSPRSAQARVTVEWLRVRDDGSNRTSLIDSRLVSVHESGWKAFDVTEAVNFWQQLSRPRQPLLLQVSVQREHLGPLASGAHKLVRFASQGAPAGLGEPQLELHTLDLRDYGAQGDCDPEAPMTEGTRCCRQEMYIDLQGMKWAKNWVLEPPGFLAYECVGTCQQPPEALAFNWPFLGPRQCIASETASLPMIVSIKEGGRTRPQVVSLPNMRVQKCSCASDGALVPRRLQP

[4] = target: Calmodulin-1 (Homo sapiens) (UniProt P0DP23); experiment: CALM1 binders on microarrays, EGTA buffer, profiling panel, biochemical, small-molecule microarray, Cy5-labelled CALM1 (AID 1111); conditions: Cy5-CALM1 binding fluorescence, higher = more signal;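 also: labelled calmodulin applied in Tris saline Tween buffer holding calcium plus EGTA and DTT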
[5] = target: Calmodulin-1 (Homo sapiens) (UniProt P0DP23); experiment: calcium-bound CALM1 binders on microarrays, profiling panel, artefact control for SMM control-protein annotation, biochemical, small-molecule microarray, Cy5-labelled CALM1, plus calcium (AID 1112); conditions: Cy5-CALM1 binding fluorescence, higher = more signal;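 also: score merges spot fluorescence with signal to noise from triplicate slides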
[6] = small-molecule microarray binders of probe aWnt5a, primary screen, biochemical, biotinylated probe, 635/667 nm fluorescence (AID 1113); conditions: higher = more signal;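 also: score merges 667 nm fluorescence intensity with signal-to-noise per printed feature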
[7] = small-molecule microarray binders of probe aShh, primary screen, biochemical, biotinylated probe, 635/667 nm fluorescence (AID 1114); conditions: higher = more signal;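 also: probe is biotin-labelled aShh protein from a stem cell growth factor screen; measures binding of labelled protein to compounds printed on the slide; score merges feature fluorescence at 667 nm with signal-to-noise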
[8] = small-molecule microarray binders of probe aNog, primary screen, biochemical, biotinylated probe, 635/667 nm fluorescence (AID 1115); conditions: higher = more signal;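 also: probe is biotinylated aNog protein used at 0.15 µg/mL for 1 h at 4 C; z-score combines 667 nm fluorescence of each spot with its signal to noise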
[9] = target: Torsin-1A-interacting protein 1 (Homo sapiens) (UniProt Q5JTV8); experiment: LAP1 binders from COS7 cell lysate, primary screen, small-molecule microarray, 635/667 nm fluorescence (AID 1116); conditions: COS7-hLAP1 lysate binding, 635 nm fluorescence, higher = more signal
Torsin-1A-interacting protein 1 (Homo sapiens), sequence (Q5JTV8 whole entry, looked up): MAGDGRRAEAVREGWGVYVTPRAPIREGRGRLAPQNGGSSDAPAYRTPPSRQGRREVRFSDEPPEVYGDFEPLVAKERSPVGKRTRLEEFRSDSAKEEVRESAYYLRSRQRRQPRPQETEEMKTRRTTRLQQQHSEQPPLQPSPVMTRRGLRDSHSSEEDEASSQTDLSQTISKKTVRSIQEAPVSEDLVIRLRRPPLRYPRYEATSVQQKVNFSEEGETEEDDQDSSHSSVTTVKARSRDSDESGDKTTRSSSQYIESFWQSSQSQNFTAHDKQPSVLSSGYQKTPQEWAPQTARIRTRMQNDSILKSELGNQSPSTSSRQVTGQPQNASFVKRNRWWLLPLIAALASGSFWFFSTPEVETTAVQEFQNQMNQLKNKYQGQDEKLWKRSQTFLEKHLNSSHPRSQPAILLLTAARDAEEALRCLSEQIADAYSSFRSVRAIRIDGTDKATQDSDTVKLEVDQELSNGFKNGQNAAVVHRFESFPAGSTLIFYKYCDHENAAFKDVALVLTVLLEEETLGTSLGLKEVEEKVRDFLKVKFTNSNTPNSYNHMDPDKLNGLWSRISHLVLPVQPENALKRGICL

[10] = target: Alpha-bungarotoxin (Bungarus multicinctus) (UniProt P60615); experiment: alpha-bungarotoxin binders on microarray, profiling panel, artefact control for SMM control protein annotation, biochemical, small-molecule microarray, Alexa647 label, 635/667 nm fluorescence (AID 1117); conditions: alpha-BTX-A647 binding fluorescence, higher = more signal
Alpha-bungarotoxin (Bungarus multicinctus), sequence (P60615 whole entry, looked up): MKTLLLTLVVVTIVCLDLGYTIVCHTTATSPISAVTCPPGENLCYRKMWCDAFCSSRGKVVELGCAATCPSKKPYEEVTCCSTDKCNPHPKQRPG

[11] = target: Albumin (Bos taurus) (UniProt P02769); experiment: bovine serum albumin binders on microarray, profiling panel, artefact control for SMM control protein annotation, biochemical, small-molecule microarray, Alexa647 label, 635/667 nm fluorescence (AID 1118); conditions: BSA-A647 binding, fluorescence 635 nm, higher = more signal;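 also: score merges 667 nm emission intensity and signal-to-noise per printed compound spot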
Albumin (Bos taurus), sequence (P02769 whole entry, looked up): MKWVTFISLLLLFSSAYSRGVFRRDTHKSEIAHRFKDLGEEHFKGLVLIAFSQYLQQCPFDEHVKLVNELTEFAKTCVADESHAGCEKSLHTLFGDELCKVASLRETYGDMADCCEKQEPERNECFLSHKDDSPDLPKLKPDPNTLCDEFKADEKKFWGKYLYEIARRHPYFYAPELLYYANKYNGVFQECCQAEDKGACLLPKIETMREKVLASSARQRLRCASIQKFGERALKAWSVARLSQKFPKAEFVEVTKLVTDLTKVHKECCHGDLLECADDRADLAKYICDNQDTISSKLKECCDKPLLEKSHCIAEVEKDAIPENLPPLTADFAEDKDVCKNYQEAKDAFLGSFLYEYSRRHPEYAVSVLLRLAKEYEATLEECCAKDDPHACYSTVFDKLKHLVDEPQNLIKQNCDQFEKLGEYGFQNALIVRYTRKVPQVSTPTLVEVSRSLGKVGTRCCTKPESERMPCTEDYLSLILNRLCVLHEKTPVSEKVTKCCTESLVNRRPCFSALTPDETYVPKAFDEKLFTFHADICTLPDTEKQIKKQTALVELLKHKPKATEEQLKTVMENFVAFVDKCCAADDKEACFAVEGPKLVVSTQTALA

[12] = small-molecule microarray binders of probe aXIP, primary screen, biochemical, NeuroSMM set, 635/667 nm fluorescence (AID 1119); conditions: higher = more signal, called active from +8 up or from −8 down;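 also: probe is the protein aXip251-270 applied at 1 µg/mL to compound-printed slides; binding of probe to printed compounds measured as 667 nm fluorescence plus signal to noise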
[13] = small-molecule binders of probe aNOTCH3, primary screen, biochemical, small-molecule microarray, 635/667 nm fluorescence (AID 1120); conditions: higher = more signal;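 also: probe is a biotin-tagged antibody raised against NOTCH3 rather than NOTCH3 protein; score merges spot fluorescence near 667 nm with spot signal to noise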
[14] = small-molecule binders of probe aNOTCH2, primary screen, biochemical, small-molecule microarray, 635/667 nm fluorescence (AID 1121); conditions: higher = more signal;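 also: score merges feature fluorescence read at 667 nm with its signal to noise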
[15] = target: Carbonic anhydrase 2 (Homo sapiens) (UniProt P00918); experiment: CAII small-molecule binders, profiling panel, biochemical, small-molecule microarray, Alexa647-labelled CAII (AID 1122); conditions: CAII-A647 binding fluorescence, higher = more signal
[16] = COS7 lysate on small-molecule microarray, probe aHis, 635 nm (AID 1123); conditions: COS7 cell lysate, fluorescence, higher = more signal;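 also: z-score combines 667nm fluorescence intensity with signal-to-noise per printed compound spot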
[17] = compound binding in COS7 lysate, probe aLAP1, primary screen, cell lysate, small-molecule microarray (AID 1124); conditions: probe aLAP1, fluorescence, higher = more signal;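 also: lysate comes from COS7 cells expressing LAP1 and is applied at 0.3 µg/mL; score merges spot fluorescence near 667 nm with signal-to-noise over triplicate slides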
[18] = tested on: Sam68 (KHDRBS1); experiment: Sam68 small-molecule binders, primary screen, biochemical, small-molecule microarray, 635 nm fluorescence (AID 1125); conditions: small-molecule microarray binding, higher = more signal;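 also: score merges 667 nm channel intensity with signal to noise over triplicate slides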
[19] = tested on: Chordin-like protein 2 (CHRDL2); experiment: CHRDL2 small-molecule binders, primary screen, biochemical, small-molecule microarray, 635 nm fluorescence (AID 1126); conditions: small-molecule microarray binding, fluorescence 635 nm; higher = more signal;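 also: printed compound slides probed with Chrdl2 protein at 4 µg/mL for 1 h at 4 C; score merges 667 nm emission intensity with signal to noise over three replicate slides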
[20] = target: Concanavalin-A (Canavalia ensiformis) (UniProt P02866); experiment: ConA small-molecule binders, primary screen, artefact control for SMM control protein annotation, biochemical, small-molecule microarray, Alexa647 label, 635 nm (AID 1127); conditions: ConA-A647 binding fluorescence, higher = more signal;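 also: z combines 667 nm emission intensity with signal-to-noise across three replicate slides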
Concanavalin-A (Canavalia ensiformis), sequence (P02866 whole entry, looked up): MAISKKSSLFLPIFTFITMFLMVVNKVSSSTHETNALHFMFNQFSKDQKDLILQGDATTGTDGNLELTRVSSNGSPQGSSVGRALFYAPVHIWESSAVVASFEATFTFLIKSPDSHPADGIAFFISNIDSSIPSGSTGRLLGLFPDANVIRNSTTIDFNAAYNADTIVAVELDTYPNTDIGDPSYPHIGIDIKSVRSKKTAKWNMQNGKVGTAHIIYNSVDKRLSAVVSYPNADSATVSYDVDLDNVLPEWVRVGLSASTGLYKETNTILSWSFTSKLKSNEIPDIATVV

| Structure (SMILES) | composite z-score [1] | z-score [2] | composite z-score [3] | composite z-score [4] | composite z-score [5] | composite z-score [6] | composite z-score [7] | composite z-score [8] | composite z-score [9] | composite z-score [10] | composite z-score [11] | composite Z-score [12] | composite z-score [13] | composite z-score [14] | composite z-score [15] | composite z-score [16] | composite z-score [17] | composite z-score [18] | composite z-score [19] | composite z-score [20] |
| --- | --- | --- | --- | --- | --- | --- | --- | --- | --- | --- | --- | --- | --- | --- | --- | --- | --- | --- | --- | --- |
| O=C(NCc1ccc(F)cc1)[C@H]1C[C@H]2C(=O)NCC(=O)N2[C@H]1c1ccc(O)cc1 | 1.03 | -0.0497 | 0.887 | -0.449 | 0.0871 | -0.0684 | -0.0553 | -0.132 | 0.605 | -0.144 | -0.447 | 0.534 (inactive) | 0.0066 | -0.084 | 0.694 | 1.43 | 0.112 | 1.07 | 0.491 | 0.8 |
| C=CCOC(=O)[C@@H]1[C@H]2C(=O)O[C@H](c3ccccc3)[C@H](c3ccccc3)N2[C@H](c2ccc(OCCOC(=O)[C@@H]3C[C@@H]4C(=O)N[C@@H](CCCC[N+](C)(C)C)C(=O)N4[C@@H]3c3ccc(O)cc3)cc2)[C@@]12C(=O)Nc1ccc(I)cc12 | 1.41 | -0.282 | 0.459 | -0.14 | -0.521 | -0.112 | 0.614 | 0.559 | 1.36 | 0.923 | 0.118 | -0.0092 (inactive) | 0.0282 | -0.084 | 0.473 | 1.92 | 0.417 | 1.29 | 0.841 | 0.756 |
| CC(C)(C)OC(=O)COc1cccc(C(=O)CCN2CCOCC2)c1 | 0.219 | -1.7 | 0.0527 | -0.501 | -0.841 | -0.192 | -0.193 | -0.419 | -0.0786 | -0.204 | 0.217 | 0.784 (inactive) | -0.0119 | -0.074 | -0.382 | 0.258 | -0.281 | 0.656 | 0.309 | -0.244 |
| CCCCC(O)C1C=CC2C(=O)N(C)C(=O)C2N1N(c1ccccc1)c1ccccc1 (stereo not given) | 0.447 | -0.991 | 0.186 | 2.06 | 0.766 | -0.0161 | 0.393 | 1.53 | 1.41 | 1.8 | 0.878 | 0.418 (inactive) | 0.183 | 0.0203 | 0.797 | 2.73 | 0.923 | 1.32 | -0.711 | 1.1 |
| C=CCOC(=O)[C@@]1(Cc2ccccc2)C[C@H]2CO[C@H](c3ccc(OC)cc3)N2C1=O | 0.206 | -0.938 | 0.283 | -0.388 | -0.659 | -0.0846 | -0.0035 | -0.118 | 0.574 | 0.352 | 0.484 | -0.415 (inactive) | -0.0615 | -0.107 | -0.0067 | 0.146 | 0.0469 | 0.168 | 0.194 | 0.192 |
| O=C(Cc1ccccc1)[C@H]1C2C=CCCC(c3ccccc3)=C2CN1Cc1ccccc1 (stereo not given in full) | -0.75 | -0.576 | 0.174 | -0.185 | -0.354 | -0.0566 | -0.124 | 0.0326 | 0.163 | -0.0051 | -0.567 | -0.041 (inactive) | -0.166 | -0.179 | -0.302 | -0.328 | 0.0448 | -0.299 | 0.23 | -0.22 |
| O=C1CS(=O)(=O)C(c2cccc([N+](=O)[O-])c2)N1c1ccccc1 (stereo not given) | -0.611 | -0.376 | 0.432 | 0.0568 | -0.177 | 0.157 | 0.122 | -0.217 | 1.49 | 1.98 | 0.501 | 1.11 (inactive) | 0.482 | 0.48 | 0.787 | 0.904 | 0.85 | 0.329 | 0.527 | 0.353 |
| COc1ccc([Si](C)(C)[C@@H]2[C@@H](CCO)O[C@]3(C(=O)N(Cc4ccccc4)c4ccc(N5C(=O)c6cccc7cccc5c67)cc43)[C@H]2C)cc1 | -0.432 | -4.17 | -0.558 | 0.991 | 0.836 | -0.251 | -0.237 | 0.2 | -0.697 | 0.0366 | 0.511 | 0.708 (inactive) | -0.146 | -0.155 | -0.0746 | 1.25 | -0.3 | -0.239 | -0.215 | 1.01 |
| CC1CC/C=C\[C@H]2OC34C=CCN(C(C)C)C(=O)[C@H]3N(CCO)C(=O)[C@@H]4C2C(=O)O1 (stereo not given in full) | -0.21 | -0.566 | -1.6 | -0.377 | 0.0947 | -0.202 | 0.0062 | -0.0926 | -0.241 | -1.22 | -0.935 | -0.0467 (inactive) | -0.312 | -0.125 | 0.933 | -0.31 | 0.492 | -0.175 | -1.26 | -1.8 |
| O=C1[C@H]2C=C(I)[C@H](C[C@@H]2OCCOCCO)[C@@]12CO2 | 0.496 | -2.21 | 0.547 | -0.315 | -0.876 | -0.26 | -0.243 | 0.101 | 0.269 | -0.0432 | -0.35 | -0.175 (inactive) | -0.0299 | -0.173 | -0.0167 | -0.477 | 0.072 | 0.807 | 0.466 | 0.2 |
| C=CCC(OC(C)=O)[C@@H]1[C@@H](N(Cc2cccc3ccccc23)C(=O)Cc2ccc(F)cc2)c2cc(OCCCO)ccc2N1C(=O)c1ccc2ccccc2c1 (stereo not given in full) | 0.408 | -0.204 | 0.171 | -0.0876 | 0.441 | -0.124 | -0.0626 | -0.17 | -0.0393 | 0.0927 | -0.0241 | -0.748 (inactive) | -0.0111 | -0.104 | -0.0968 | 0.0036 | -0.353 | -0.0562 | 0.235 | -0.15 |
